L3MBTL1 inh: qHTS Assay for the Inhibitors of L3MBTL1. Lethal(3)malignant brain tumor-like protein 1 (Homo sapiens), Q9Y468. AlphaScreen L3MBTL1–H3K9me1 peptide binding. Potency, µM (doses to about 57.1 µM), without a hit: top-dose activity, negative = inhibition, most hits filed as inhibitors. actives 0.66% (n = 230,000). AID 485360, 2010; further: on the % scale 0 is the no-effect control and ±100 the full control effect; nearly all actives have a fitted effect of over 60% in size
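First, the protein-peptide complex forms for 30 min at room temperature (L3MBTL1 50 nM, biotinylated H3K9me1 peptide 75 nM). Next, compounds are pin-transferred and incubated 30 min. Finally, AlphaScreen beads are added and read after 30 min.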
G9a block: qHTS Assay for Inhibitors of Histone Lysine Methyltransferase G9a; G9a H3K9 monomethylation, AlphaScreen, 2 h; Potency, µM (highest dose often 102 µM), inactives show at the top dose activity, negative = inhibition, usual class: inhibitors; actives 8.8% (n = 350,000); further: on the % scale 0 is the no-effect control and ±100 the full control effect; nearly all actives have a fitted effect of over 75% in size
Target sequence (Q96KQ7 913-1193 limits assumed): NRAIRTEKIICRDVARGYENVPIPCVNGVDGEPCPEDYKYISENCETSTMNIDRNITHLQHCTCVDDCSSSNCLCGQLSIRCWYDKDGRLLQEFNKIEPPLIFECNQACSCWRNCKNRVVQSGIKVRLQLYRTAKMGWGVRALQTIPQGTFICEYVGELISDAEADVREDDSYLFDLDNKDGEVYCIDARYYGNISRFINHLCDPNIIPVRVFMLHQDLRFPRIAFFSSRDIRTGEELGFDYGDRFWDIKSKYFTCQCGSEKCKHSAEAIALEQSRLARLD
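Chemiluminescent proximity detection of H3K9 monomethylation, read after 10 min bead incubation in the dark. Reaction: 20 nM G9a, 500 nM biotin-H3K9 peptide, 20 uM SAM cofactor, 2 h, room temperature, following 15 min enzyme-compound preincubation.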
HP1b binding inh: HTS for Inhibitors of HP1-beta Chromodomain Interactions with Methylated Histone Tails. Chromobox protein homolog 1 (Homo sapiens), P83916. AlphaScreen HP1-beta / biotin-H3K9me3 peptide binding. actives 0.56% (n = 390,000). Potency, µM (doses to about 114 µM), inactives show at the top dose activity change, negative = inhibition, hits mostly inhibitors; further: nearly all actives have a fitted effect of over 70% in size
Target sequence (P83916 whole entry, looked up): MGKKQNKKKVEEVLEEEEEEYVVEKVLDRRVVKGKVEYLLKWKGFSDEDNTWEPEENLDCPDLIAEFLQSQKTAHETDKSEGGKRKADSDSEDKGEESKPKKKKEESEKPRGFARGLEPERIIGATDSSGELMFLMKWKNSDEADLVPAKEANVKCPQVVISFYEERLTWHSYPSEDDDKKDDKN
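AlphaScreen: HP1-beta (50 nM) preformed 30 min with biotin-H3(1-18)K9me3 peptide (50 nM) in PBS pH 7.4, 0.01% Tween-20. Compound added for 30 min at RT, then streptavidin donor/nickel chelate acceptor beads (10 ug/mL) for 30 min.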
JMJD2A Tudor: qHTS Assay for Inhibitors of JMJD2A-Tudor Domain. AlphaScreen JMJD2A-Tudor / H3K4me3 peptide binding. Potency, µM (top dose mostly 114 µM), for the others: at the highest dose activity change, negative = inhibition, actives largely listed as inhibitors. Lysine-specific demethylase 4A (Homo sapiens), O75164. actives 4.4% (n = 390,000); further: on the % scale 0 is the no-effect control and ±100 the full control effect; nearly all actives have a fitted effect of over 50% in size
BAZ2B block: qHTS Assay for Inhibitors of BAZ2B; actives 4.4% (n = 360,000); AlphaScreen BAZ2B-H3K14Ac peptide displacement; Potency, µM (doses to about 114 µM), inactives show top-dose activity change, negative = inhibition, hits mostly inhibitors; Bromodomain adjacent to zinc finger domain protein 2B (Homo sapiens), Q9UIF8; AID 504333, 2011; further: on the % scale 0 is the no-effect control and ±100 the full control effect; nearly all actives have a fitted effect of over 60% in size
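Protein-peptide AlphaScreen: BAZ2B 50 nM, b-H3K14Ac 50 nM, 1x PBS pH 7.4 + 0.01% Tween-20. Preincubation 30 min RT; cpd 30 min RT (top 110 uM); beads 20 min RT, light-protected.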
Sfp PPTase inh: qHTS Assay for Inhibitors of Bacillus subtilis Sfp phosphopantetheinyl transferase (PPTase) | 4'-phosphopantetheinyl transferase ffp (Bacillus subtilis), Q9F4F7 | Biochemical Sfp PPTase activity, qHTS | Potency, µM, without a hit: largest response in the series, negative = inhibition, actives largely listed as inhibitors | actives 3.5% (n = 310,000) | AID 1490, 2009;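 further: the enzyme is Sfp with the accession as filed and its product quenches rhodamine fluorescence; 0% = enzyme reaction without inhibitor and -100% = no enzyme wells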
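Buffer: 50 mM Hepes-Na pH 7.6, 10 mM MgCl2, 0.01% Nonidet P-40, 0.01% BSA. Enzyme 15 nM, pre-exposed to compound 15 min; substrates then added and fluorescence change tracked over 30 min.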
An asterisk follows results filed as active; ? = inconclusive; / = no result given; [ ] = dose if it differs, or a comment. An excerpt weighted towards active compounds, which were near 12% of everything screened. The call rests on the fitted dose curve; in most records, active means well fitted curve in the direction sought with a large enough effect; inconclusive means small, poorly fitted or top-dose-only effect, or another doubt; inactive means no such curve, though single readings can be large; an effect the other way counts as inactive or inconclusive. Potency means the concentration at half of the fitted maximal effect.

SMILES | L3MBTL1 inh | G9a block | HP1b binding inh | JMJD2A Tudor | BAZ2B block | Sfp PPTase inh
O=[N+]([O-])c1ccccc1/C=C/C=N/n1c(-c2ccc(Cl)cc2)n[nH]c1=S | -6.9% | 6.31µM* | -19.2% | ? | ? | -10.1%
CCOC(=O)[C@H]1[C@H]2COc3ccc(Br)cc3[C@H]2N2C(=O)CN(Cc3ccc(Cl)cc3)C(=O)[C@@]12C | / | / | 33.6% | -26.6% | / | /
Cc1cccc(-n2c3nc(=O)[nH]c(=O)c-3cc3cc([N+](=O)[O-])ccc32)c1 | 3.8% | 50.1µM* | 5.2% | -29.1% | 1.0% | -17.6%
CCCCc1nc2c(c3c1C[C@H](C)OC3)CN(C(=O)C1CCCCC1)CC2 | / | / | / | / | / | 19.6%
CCOC(=O)c1ccc(N2C(=O)C3C(C2=O)C(C(=O)c2ccc(Cl)cc2)N2CCCC32)cc1 (stereo not given) | / | ? | 32.1% | -33.1% | 50.1µM* | ?
COc1ccc(NC(=O)CN2CCN(S(=O)(=O)c3ccc(Cl)cc3)CC2)cc1Cl | 6.7% | 10.9%[59 µM] | 18.1% | -11.1% | 2.3% | 1.1%
CCCCC/C=C\CC1OC1C/C=C\C/C=C\CCCC(=O)O (stereo not given) | / | ? | / | / | / | 5.4%
CC(=O)c1ccc(S(=O)(=O)N2Cc3ccccc3CC2C(=O)O)cc1 (stereo not given) | ? | 39.8µM* | -0.3% | 17.8µM* | ? | 6.2%
CCOC(=O)C1CCCN(C(=O)c2cc(Cl)ccc2Cl)C1 (stereo not given) | 6.8% | 44.7µM* | 21.3% | -11.2% | -3.2% | 12.8%
CCC(Cc1c(I)cc(I)c(O)c1I)C(=O)O (stereo not given) | / | ? | / | / | / | 56.2µM*
COC(=O)[C@@]1(Cc2ccccc2)[C@H]2c3cc(C(=O)N4CCCC4)n(CCN4CNCC4=O)c3C[C@H]2CN1C(=O)c1ccccc1 | / | / | / | / | / | 8.1%
Cc1nn(Cc2n[nH]c(=S)n2Cc2ccccc2)c(C)c1Cl | -2.0% | 2.51µM* | 15.7% | ? | -21.7% | 1.9%
Cc1cccc(NC(=O)c2cn(-c3ccccc3)nc2-c2ccccc2)c1C | / | -6.7%[59 µM] | 26.6% | -31.5% | -16.2% | /
COc1cccc(NC(=O)CN(C)C(=O)COc2ccc3ccccc3c2)c1 | -4.5% | ? | 10.3% | -16.9% | 9.7% | 2.2%
O=C(N/N=C/c1ccccn1)c1ccncc1 | / | ? | 29.4% | ? | 15.8µM* | 20µM*
O=C1C(Cl)=C(N2CCN(c3ccccc3[N+](=O)[O-])CC2)C(=O)c2ccccc21 | ? | 7.94µM* | 8.91µM* | 5.01µM* | 2.51µM* | -9.0%
CCc1ccc2c(CN3CCc4cc(OC)c(OC)cc4C3)cc(=O)oc2c1 | -10.6% | 8.91µM* | 33.4% | -16.4% | -36.9% | -6.5%
Cc1ccc(Cl)c(OCC(=O)Nc2sc(C)c(C)c2C#N)c1 | 0.5% | 44.7µM* | 4.3% | -21.9% | -2.8% | -27.4%
Cc1[nH]c2ccccc2c1N=Nc1cc(C(=O)O)cc(C(=O)O)c1 | ? | 35.5µM* | -11.4% | -21.2% | ? | -1.2%
Cc1cnc(NC(=O)CCCc2nc3ccccc3s2)s1 | -16.6% | 35.5µM* | 8.3% | -7.1% | -8.5% | 39.8µM*
CCOc1ccc(S(=O)(=O)N2CCN(C(=O)CCOc3ccccc3C)CC2)cc1 | -1.8% | 12.6µM* | 26.2% | -2.1% | 7.6% | /
CC1CCC(NC(=O)c2ccc3c(c2)N(Cc2cccc(Cl)c2)C(=O)c2ccccc2S3(=O)=O)CC1 (stereo not given) | / | -8.2%[59 µM] | 0.4% | -9.0% | 1.4% | /
COc1cc(CNCCc2ccc(S(N)(=O)=O)cc2)ccc1OCC(=O)N1CCCCC1 | 10.5% | 0.9%[59 µM] | 24.3% | 1.0% | 6.8% | 9.8%
CCN(CC)CCOC(=O)/C=C/c1ccccc1OC | 4.8% | -2.7%[59 µM] | 40.3% | -10.8% | 0.1% | 6.2%
CC(C(=O)Nc1ccc(F)c(F)c1)N1CCN(C)CC1 (stereo not given) | / | ? | 35.5µM* | 3.16µM* | 22.4µM* | ?
SMILES | L3MBTL1 inh | G9a block | HP1b binding inh | JMJD2A Tudor | BAZ2B block | Sfp PPTase inh
C=CCn1c(NCc2ccc(N(C)C)cc2)nc2ccccc21 | -20.0% | ? | ? | ? | 44.7µM* | ?
CCOC(=O)c1ccc(NC(=O)CN2CCN(C(=O)C3CCCO3)CC2)cc1 (stereo not given) | / | 3.8% | 26.0% | 3.4% | -9.3% | 13.5%
CC(=O)N(C)/C=C1\Sc2ccccc2C1=O | -3.4% | 3.5% | 30.7% | 0.7% | -29.0% | 4.0%
COc1cc(C(C)=O)ccc1OCc1nnc(-c2ccccc2Br)o1 | / | 11.0% | 53.7% | -4.9% | -5.6% | 4.1%
Cc1ccsc1-c1n[nH]c(=S)n1CC(C)C | 2.3% | ? | -7.9% | 8.91µM* | -28.7% | ?
CN(C(=O)c1ccoc1)c1ccc2ccccc2c1 | / | -1.6% | 26.8% | -13.8% | -11.4% | -4.6%
CCOC(=O)N1CCN(C(=O)c2ccc(Cn3c(=S)[nH]c4cc5c(cc4c3=O)OCO5)cc2)CC1 | 5.5% | 7.08µM* | 10.8% | ? | 9.9% | 5.5%
CC(C(=O)Nc1sc2c(c1C#N)CCCCC2)N1C(=O)c2ccccc2C1=O (stereo not given) | -14.7% | 3.16µM* | 1.4% | -32.8% | ? | ?
COC(=O)c1sc(-c2ccc(Cl)cc2)cc1NC(=O)/C=C/C(=O)O | / | -28.4% | 39.9% | -7.6% | -10.6% | ?
COc1cccc(-c2nc(SCC(=O)Nc3ccc4c(c3)OCCO4)c(-c3ccccc3)[nH]2)c1 | / | ? | 17.1% | ? | -33.3% | /
Cc1cc2c(cc1Cl)C(c1ccc3c(c1)OCO3)CC(=O)O2 (stereo not given) | / | 18.5% | / | / | / | 5.1%

Screening data as filed in PubChem BioAssay.
